# HPGD block = blocks human HPGD enzyme activity; P15428; purified HPGD, NADH fluorescence kinetic, PGE2 substrate; Potency, µM, for the others: top-dose activity change, negative = inhibition, actives largely listed as inhibitors; 4.3% of 150,000 active; active = well fitted inhibition curve with a large enough effect, not every such curve was filed as active; inconclusive = small, poorly fitted or top-dose-only effect, or another doubt; inactive = no such curve, though single readings can be large or run the other way; also: potency is read from the fitted curve at half-maximal effect; % is scaled to controls: 0 for no effect and ±100 for the full control effect
#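 NADH formation kinetics: reaction with 30 uM PGE2 and 1 mM NAD+ (final), 20 nM enzyme, Tris-HCl pH 8 with Tween 20, after 15 min compound preincubation at room temperature. Fluorescence change, last versus first of five reads.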
# GoLoco inh red = blocks human Gai1 binding to RGS12 GoLoco peptide, red readout | P63096 | Gai1:RGS12 GoLoco peptide FP, rhodamine, 10 min | Potency, µM (series often up to 61.6 µM), for inactives: top-dose activity, negative = inhibition, hits mostly inhibitors | 0.44% of 230,000 active | AID 880; active = well fitted inhibition curve with a large enough effect, not every such curve was filed as active; inactive = no such curve, though single readings can be large or run the other way; also: potency is read from the fitted curve at half-maximal effect; % is scaled to controls: 0 for no effect and ±100 for the full control effect; nearly all actives have a fitted effect of over 30% in size
# PNC assembly inh = inhibitors of perinucleolar compartment assembly; PC3M PTB-GFP, PNC prevalence imaging, 16 h; active compounds read low; activity change (PNC), negative = inhibition, % at 10 µM; 3.1% of 140,000 active;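 active = readout at or below -70, meaning at least 70% loss of cells showing the perinucleolar compartment, a nuclear body marking cancer cells; inconclusive = readout between -30 and a set limit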;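 also: plate controls were DMSO wells for no effect and camptothecin positive control wells for full effect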
#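 Compounds are pinned in duplicate onto adhered PC3M cells stably expressing GFP-tagged PTB and incubated 16 h at 37 C. Cells are then fixed, nuclei stained with Hoechst, and PNC-positive cells counted.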
# ALDH1A1 inh = inhibitors of human aldehyde dehydrogenase 1A1; 7.3% of 220,000 active; Potency, µM (highest dose often 75.3 µM), inactives show at the highest dose activity, negative = inhibition, hits mostly inhibitors; P00352; Purified ALDH1A1, NADH fluorescence, propionaldehyde substrate; active = well fitted inhibition curve with a large enough effect, not every such curve was filed as active; inconclusive = small, poorly fitted or top-dose-only effect, or another doubt; inactive = no such curve, though single readings can be large or run the other way;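 also: potency is read from the fitted curve at half-maximal effect; plate controls were no enzyme wells and a reference inhibitor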
# Target sequence (P00352 whole entry, looked up): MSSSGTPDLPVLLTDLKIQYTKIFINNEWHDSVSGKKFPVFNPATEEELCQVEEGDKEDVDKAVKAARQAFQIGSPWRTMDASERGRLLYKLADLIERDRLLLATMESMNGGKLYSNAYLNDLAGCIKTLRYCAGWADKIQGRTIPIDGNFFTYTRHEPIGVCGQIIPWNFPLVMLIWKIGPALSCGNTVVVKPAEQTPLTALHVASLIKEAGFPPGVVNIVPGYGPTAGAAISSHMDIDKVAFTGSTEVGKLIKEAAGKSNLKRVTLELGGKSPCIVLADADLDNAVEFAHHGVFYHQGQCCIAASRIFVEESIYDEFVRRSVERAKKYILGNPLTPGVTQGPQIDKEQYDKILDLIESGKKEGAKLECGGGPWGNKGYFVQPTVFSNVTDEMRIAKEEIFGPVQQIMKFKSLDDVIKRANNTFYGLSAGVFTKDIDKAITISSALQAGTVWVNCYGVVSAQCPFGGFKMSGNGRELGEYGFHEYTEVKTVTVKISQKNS
# HTT ATP protect = protects HTT-Q103 PC12 cells, measured by ATP. 0.14% of 230,000 active. AID 1471. PC12 HTT-Q103 induced, cytoprotection, ATP luminescence, 40 h. Potency, µM (titrated, usually from 56.4 µM), inactives show cytoprotection (ATP increase), actives largely listed as activators; also: potency is read from the fitted curve at half-maximal effect; % of control where 0% means no effect; nearly all actives have a fitted effect of over 45% in size
#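 Compounds added alongside 100 nM tebufenozide, which induces toxic Q103 huntingtin exon 1-GFP in stable PC12 cells; surviving cells quantified by luminescent ATP measurement. Medium: phenol red-free DMEM, 5% equine and 5% calf serum.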
# HTT aggregate = mutant huntingtin aggregation inhibition. PC12 HttQ103-GFP aggregates, Acumen cytometry, 40 h. Potency, µM (doses to about 46.1 µM), inactives show at the top dose activity change, negative = inhibition, usual class: inhibitors. 1.1% of 220,000 active. AID 1688; also: potency is read from the fitted curve at half-maximal effect; % is scaled to controls: 0 for no effect and ±100 for the full control effect; nearly all actives have a fitted effect of over 60% in size
#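 Quantitative HTS on tebufenozide-induced (100 nM) PC12 cells stably expressing polyQ103 Huntingtin exon 1–GFP. Reduction of bright GFP aggregates, detected by laser scanning cytometry after lysis, identified actives across the titration.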
# Starred values were filed as active, the others as inactive; ? = inconclusive; . = no result shown; [ ] = another dose, or the depositor's remark. Only some compounds are listed: those with a hit (about 11% of all), similar ones and a draw of the others. Unless noted, calls follow the shape of the dose curve; as a rule, active = well fitted curve in the direction sought with a large enough effect; inconclusive = small, poorly fitted or top-dose-only effect, or another doubt; inactive = no such curve, though single readings can be large; an effect the other way counts as inactive or inconclusive.
SMILES,HPGD block,GoLoco inh red,PNC assembly inh,ALDH1A1 inh,HTT ATP protect,HTT aggregate
O=C1c2c(O)ccc([N+](=O)[O-])c2C(=O)c2c([N+](=O)[O-])ccc(O)c21,?,-2%,.,3%,-211%,.
CCc1c(C)[nH]n(-c2nc(-c3cccc([N+](=O)[O-])c3)cs2)c1=O,-17%,22%,-15,14µM*,.,13%
CS(=O)(=O)Nc1ccc(C(=O)NCCc2ccccc2)cc1,-21%,-5%,8,1%,10%[1.9 µM],-6%
CCOc1cc(C=O)cc(Br)c1OCC(N)=O,.,-3%,.,7.9µM*,-23%,5%
O=C(CSCc1c(F)cccc1Cl)NCc1ccco1,14µM*,6%,?,?,4%[10 µM],-2%
COc1ccccc1N1C(=O)C(Cl)=C(Nc2ccccc2O)C1=O,.,52%,.,13µM*,?,3%
Oc1ccc(/C=N/n2cnn(Cc3ccccc3Cl)c2=S)c(O)c1,20µM*,7%,-1,20µM*,-7%[10 µM],7%
COCCN1Cc2cccc(C(=O)Nc3cc(C)cc(C)c3)c2C1=O,-26%,-1%,-85*,?,-18%,-5%
CCN(CC)CCN1c2ccccc2Sc2ccc3ccccc3c21,-18%,3%[14.2 µM],.,-8%[13.5 µM],-10%[10 µM],-9%[9.22 µM]
COc1ccc2cc3c(N)nn(C(=O)c4ccc(Cl)c([N+](=O)[O-])c4)c3nc2c1,-11%,36%,?,5%,19%[10 µM],2.8µM*
COc1cccc(-c2ccc3ncnc(N4CCN(C)CC4)c3c2)c1,.,10%,.,30%,-108%,.
Cc1cc(C(=O)O)ccc1[C@H](N)C(=O)O,-12%,5%,.,4%,-37%,.
Cc1ccc(CNC(=O)C2CCN(S(=O)(=O)N3CCCCC3)CC2)cc1,.,3%,.,?,-26%,1%
COc1ccc(Sc2nc3ccccc3n3c(C(F)(F)F)nnc23)cc1,?,11%,13,-2%,7%,29%
CCN(CC)CC(=O)NN=C(c1ccccc1)c1ccccc1,-5%,7%,?,?,3%,15%
CN(C(=O)CSc1nc2ccccc2n1CCc1ccccc1)C1CCS(=O)(=O)C1 (stereo not drawn),-14%,9%,?,22µM*,-6%,-1%
C=C(C)C(=O)NNc1ccccc1,.,-167%,.,22µM*,6%[10 µM],12%
COc1ccccc1-c1nccc(NC2CCNCC2)n1,.,10%,.,1%,?,.
Cc1onc(-c2ccccc2)c1C(=O)N1CCC(C)CC1,-10%,-7%,-16,2%,3%[10 µM],0%
Cc1ccc(S(=O)(=O)Nc2cc(C)c(O)c(S(=O)(=O)c3ccc(C)cc3)c2)cc1,-11%,-3%,-4,0.63µM*,-19%,?
N=c1sccn1CC(=O)Nc1ccc(S(N)(=O)=O)cc1,.,6%,.,7.1µM*,1%[10 µM],3%[9.22 µM]
COc1cc2c3cc1Oc1cc(ccc1O)C[C@@H]1c4c(cc(OC)c(O)c4Oc4ccc(cc4)C[C@H]3[N+](C)(C)CC2)CC[N+]1(C)C,-2%,7%[14.2 µM],.,2%[13.5 µM],?,.
Cc1ccc(NC(=O)c2cc(N3C(=O)C=CC3=O)ccc2N2CCOCC2)cc1,.,-15%,.,0.35µM*,-39%[10 µM],-29%[9.22 µM]
O=C(O)c1ccccc1CSC1=NCCS1,.,6%,.,20µM*,-21%,2%
C/C(Cl)=C\CNC(C)c1ccccc1 (stereo not drawn),-3%,6%,-8,4%,8%[10 µM],-6%
CCC1=NN(C(=O)C(=O)Nc2ccc(OC)cc2)C(O)(C(F)(F)F)C1 (stereo not drawn),-12%,1%,31,?,3%,-33%
O=[N+]([O-])c1ccccc1CNc1ccc(F)c(Cl)c1,-5%,-5%,60,?,?,-5%
CCOc1ccc(NC(=S)NNC(=O)c2ccc(Br)cc2)cc1,.,4%,.,?,10%[10 µM],-7%
COc1ccc(S(=O)(=O)Nc2cc3c4c(oc3c3ccccc23)CCCC4=O)cc1,1%,14%,9,7.9µM*,-17%,-3%
